PLK1 PBD inh – blocks phosphopeptide binding to human PLK1 polo-box domain; P53350; Plk1 PBD binding of FITC phosphopeptide, fluorescence polarization; Potency, µM, usual class: inhibitors; 2.8% of 360,000 active; note: series mostly up to about 57 µM; nearly all actives have a fitted effect of over 65% in size
JMJD2A Tudor – inhibitors of human JMJD2A Tudor domain | O75164 | AlphaScreen JMJD2A-Tudor / H3K4me3 peptide binding | Potency, µM (titrated, usually from 114 µM), most hits filed as inhibitors | 4.4% of 390,000 active; note: nearly all actives have a fitted effect of over 50% in size
BAZ2B inh – BAZ2B (human) inhibition; AlphaScreen BAZ2B-H3K14Ac peptide displacement; Potency, µM (highest dose often 114 µM), hits mostly inhibitors; 4.4% of 360,000 active; AID 504333; note: nearly all actives have a fitted effect of over 60% in size
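BAZ2B 50 nM plus b-H3(5-23)K14Ac 50 nM, PBS pH 7.4/0.01% Tween-20, 30 min RT; compound added (max 110 uM), 30 min RT; streptavidin donor/Ni-chelate acceptor beads 10 ug/mL final, 20 min dark; AlphaScreen read.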
G9a block – inhibitors of human histone lysine methyltransferase G9a | G9a H3K9 monomethylation, AlphaScreen, 2 h | Potency, µM (doses to about 102 µM), hits mostly inhibitors | AID 504332 | Q96KQ7 | 8.8% of 350,000 active; note: nearly all actives have a fitted effect of over 75% in size
Target sequence (Q96KQ7 913-1193 limits assumed): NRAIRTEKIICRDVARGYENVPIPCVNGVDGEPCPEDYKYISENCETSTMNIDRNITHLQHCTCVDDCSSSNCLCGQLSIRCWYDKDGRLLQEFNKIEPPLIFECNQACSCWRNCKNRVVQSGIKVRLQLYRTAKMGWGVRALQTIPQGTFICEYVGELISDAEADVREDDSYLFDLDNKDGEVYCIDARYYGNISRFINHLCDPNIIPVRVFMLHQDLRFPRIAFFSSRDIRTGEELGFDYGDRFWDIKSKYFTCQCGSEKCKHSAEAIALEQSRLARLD
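AlphaScreen detection with an anti-monomethyl H3K9 antibody quantified product after a 2 h room-temperature reaction containing 500 nM biotinylated H3K9 peptide, 20 µM SAM and 20 nM enzyme, which had been preincubated 15 min with compound.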
Sfp inh – blocks B. subtilis Sfp PPTase activity; Potency, µM, actives largely listed as inhibitors; Biochemical Sfp PPTase activity, qHTS; 3.5% of 310,000 active; Q9F4F7;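 note: the enzyme is Sfp with the accession as filed and its product quenches rhodamine fluorescence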
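With Hepes-Na pH 7.6 buffer containing 10 mM MgCl2, Sfp (15 nM) modified BHQ-2-YbbR (12.5 uM) using rhodamine-CoA (5 uM). Two reads 30 minutes apart at 525/598 nm yielded each well's rate.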
HP1b binding inh – blocks HP1-beta chromodomain binding to methylated histone tails. AID 540317. Potency, µM (series often up to 114 µM), most hits filed as inhibitors. AlphaScreen HP1-beta / biotin-H3K9me3 peptide binding. 0.56% of 390,000 active; note: nearly all actives have a fitted effect of over 70% in size
Target sequence (P83916 whole entry, looked up): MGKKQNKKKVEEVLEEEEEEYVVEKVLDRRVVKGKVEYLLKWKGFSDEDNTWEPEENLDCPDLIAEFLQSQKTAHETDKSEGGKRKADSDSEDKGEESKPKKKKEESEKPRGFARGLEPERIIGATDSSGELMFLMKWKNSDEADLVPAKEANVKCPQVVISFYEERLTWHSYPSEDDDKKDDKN
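AlphaScreen: HP1-beta (50 nM) preformed 30 min with biotin-H3(1-18)K9me3 peptide (50 nM) in PBS pH 7.4, 0.01% Tween-20. Compound added for 30 min at RT, then streptavidin donor/nickel chelate acceptor beads (10 ug/mL) for 30 min.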
Numbers stand for hits; 0 = inactive; ? = inconclusive; - = no result shown; [ ] = another dose, or the depositor's remark. The list is not random: actives were taken first. Their share in the collection is about 12%. Calls come from the whole dose curve; as a rule, active = well fitted curve in the direction sought with a large enough effect; inconclusive = small, poorly fitted or top-dose-only effect, or another doubt; inactive = no such curve, though single readings can be large; an effect the other way counts as inactive or inconclusive.

SMILES	PLK1 PBD inh	JMJD2A Tudor	BAZ2B inh	G9a block	Sfp inh	HP1b binding inh
CN1C(=O)C2(c3ccccc31)N(C)CC(c1ccccn1)C21SC(=S)N(Cc2ccco2)C1=O (stereo not given)	0	28µM	22µM	-	0	?
Cc1cc(C)n(C(=O)CSc2nnc(SCC(=O)n3nc(C)cc3C)s2)n1	0	0	0	79µM	0	0
Oc1c(N=NC(=S)Nc2ccccc2F)c2ccccc2n1Cc1ccc(Cl)cc1	0	?	?	10µM	0	0
C#CCOCCOCCOCCNc1nc(N2CCN(C(=O)Cn3cc(CCCCN)nn3)CC2)nc(N2CCN(C(=O)Cn3cc(CCCCN)nn3)CC2)n1	0	0	0	?	0	0
COc1ccc(C2c3c(ncn(CCCN4CCOCC4)c3=N)Oc3ccc4ccccc4c32)cc1OC (stereo not given)	0	?	0	?	0	0
C=CCOn1c(=O)c(-c2ccc(C)cc2)[n+]([O-])c2ccccc21	0	0	0	0[2.33 µM]	0	0
NNC(=O)C(=O)NCCCN1CCOCC1	0	?	0	56.2µM	0	0
COc1ccc(-c2cc(C(=O)Oc3ccccc3)c3cc(C)ccc3n2)cc1	-	0	0	0	-	0
c1ccc(CN2CCN(c3nc(N4CCOCC4)c4ccccc4n3)CC2)cc1	0	0	-	-	-	0
Cn1c(Cc2ccccc2)nnc1SCC(=O)NC1CCCC1	0	0	0	0	0	0
C#CCOCCOCCOCCNc1nc(N2CCN(C(=O)CCCCCCCCCCNC(=O)[C@H](CO)n3cc(CCCSC)nn3)CC2)nc(N2CCN(C(=O)CCCCCCCCCCNC(=O)[C@H](CCCCN)n3cc(CCO)nn3)CC2)n1	0	56µM	-	-	-	?
N#Cc1c(Cl)cccc1Oc1ccc([S+](=O)([O-])N2CCN([S+](=O)([O-])c3c(F)cccc3F)CC2)cc1	-	0	-	-	-	-
CCCOc1ccc(C(=O)NC(=S)NCc2cccnc2)cc1	0	0	?	44.7µM	0	0
COc1ccc(OC)c(NC(=O)CC(=O)Nc2ccc3nc4n(c(=O)c3c2)CCCCC4)c1	-	0	0	0	-	0
O=C1N=C(N2CCN(c3ccccc3)CC2)S/C1=C\c1cn[nH]c1-c1ccccc1	0	0	0	0	0	0
COC(=O)CC1C(C)(C)C(=O)C2CC3=C4CC(=O)OC(c5ccoc5)[C@]4(C)CCC3[C@@]1(C)C2=O (stereo not given in full)	-	-	-	0[2.33 µM]	0	-
O=C1c2ccccc2C(=O)N1CN(C(=O)c1ccccc1)c1ccc(O)cc1	21.2µM	0	0	0	0	0
CCN1CCN(Cc2c(O)ccc3oc(C)c(C(=O)Nc4cccc(Cl)c4C)c23)CC1	-	0	0	0	-	0
Cc1ccc(S(=O)(=O)c2cc3c(=O)n4ccccc4nc3n(Cc3ccco3)c2=N)cc1C	0	0	0	?	79.4µM	0
CCOC(=O)C1CCN(C(=O)c2cccc(NS(=O)(=O)c3ccc(F)c(F)c3)c2)CC1	0	0	0	50.1µM	?	0
Cc1ccc(S(=O)(=O)c2nc(-c3ccccc3Cl)oc2N2CCCCCC2)cc1	-	0	?	7.1µM	-	?
CCC(NC(=S)NCc1ccc(F)cc1)c1ccccc1 (stereo not given)	0	0	0	0	0	0
CSc1ccccc1NC(=O)Nc1cccc(Cl)c1	0	0	0	0[2.33 µM]	0	0
O=C1CN(S(=O)(=O)c2cccc(Cl)c2Cl)c2ccccc2N1	?	0	0	50µM	0	0
COc1cc(OC)c2c(-c3ccccc3)cc(=O)oc2c1C(CCN1CCCC(C)C1)c1ccc(N(C)C)cc1 (stereo not given)	0	11.2µM	15.8µM	?	?	?
SMILES	PLK1 PBD inh	JMJD2A Tudor	BAZ2B inh	G9a block	Sfp inh	HP1b binding inh
Cc1ccc(N2CCN(c3nc4ccccc4n4nnnc34)CC2)c(C)c1	-	0	0	0	-	0
Cc1cccc(NC(=O)CNC(=O)Cn2cc(C(F)(F)F)cc(Cl)c2=O)c1C	0	0	0	?	-	0
CN1CCN(CCCOc2ccc(-c3ccccc3)cc2)CC1	21µM	?	0	-	0	0
CCOC(=O)c1c(CSc2ccccc2)n(C)c2ccc(O)c(CN3CCOCC3)c12	0	0	35µM	40µM	0	0
CCN(Cc1ccccc1)S(=O)(=O)c1ccc(C(=O)N(CCCN(C)C)c2nc3cc(OC)ccc3s2)cc1	0	?	?	44.7µM	-	0
Cc1ccccc1-c1cc(C(=O)NCc2cccc(C(F)(F)F)c2)n(CC2CC(c3cccnc3)=NO2)n1 (stereo not given)	0	0	-	-	-	0
Cc1ccc(S(=O)(=O)CCC(=O)OCC(=O)NCc2ccc(F)cc2)cc1	0	-	-	-	-	-

Source: PubChem (National Center for Advancing Translational Sciences (NCATS))
